Several values for one entry are separate records, joined by “and”; a condition that tells them apart may be missing. Identical values can stand only once. Hit rate of the full screen: of about 16,000 compounds, about 5,800 (36%) were called active. Not shown: some 23% with an inconclusive outcome. Some of the results follow. Values without a mark were called inactive. Calls come from the whole dose curve; as a rule, active = well fitted curve in the direction sought with a large enough effect; inconclusive = small, poorly fitted or top-dose-only effect, or effect the other way; inactive = no such curve, though single readings can be large or run the other way.
Biological target: Cytochrome P450 2C19 (Homo sapiens) (UniProt P33261)
Experiment: Cytochrome panel assay with activity outcomes
Settings: recombinant CYP, pro-luciferin dealkylation, luminescence, p450-cyp2c19; series mostly up to 57.1 µM; activity, negative = inhibition: at the top concentration
% is set by controls: 0 for no effect and ±100 for the full control effect.

Cytochrome P450 2C19 (Homo sapiens), sequence (P33261 whole entry, looked up): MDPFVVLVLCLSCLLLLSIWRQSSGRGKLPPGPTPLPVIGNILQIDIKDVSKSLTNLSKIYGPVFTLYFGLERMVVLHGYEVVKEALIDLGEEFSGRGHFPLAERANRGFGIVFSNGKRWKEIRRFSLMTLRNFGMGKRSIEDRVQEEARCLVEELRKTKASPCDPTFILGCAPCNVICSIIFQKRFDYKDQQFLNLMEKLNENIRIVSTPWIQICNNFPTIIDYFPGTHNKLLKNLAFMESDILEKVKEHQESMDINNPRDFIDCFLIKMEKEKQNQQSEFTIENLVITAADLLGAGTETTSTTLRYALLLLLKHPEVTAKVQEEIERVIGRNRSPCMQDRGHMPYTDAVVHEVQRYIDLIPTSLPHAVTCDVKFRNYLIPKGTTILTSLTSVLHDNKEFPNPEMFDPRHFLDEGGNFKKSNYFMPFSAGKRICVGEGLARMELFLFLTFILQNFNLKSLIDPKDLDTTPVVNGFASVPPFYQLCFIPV

**Q.** For `Cc1cc(C)c(NC(=O)C[C@H](CC(=O)O)c2cccc3ccccc23)c(C(=O)N2CCC3(CCCC3)CC2)c1`, which “activity, negative = inhibition” value is on record?
**A.** -9.08%

**Q.** `O=C(Nc1ccc(Cl)cc1)OCc1cc(-c2ccccc2)on1` was tested. Which AC50 did it give?
**A.** 0.447 µM (active)

**Q.** `COC(=O)C(CCSC)NC(=O)c1cccc([N+](=O)[O-])c1` (stereo not given) was tested. Which AC50 did it give?
**A.** 14.1 µM (active)

**Q.** How did the AC50 turn out when `CC1=NN(c2ccc(F)cc2)C(=O)C1C(c1cccc(O)c1)c1c(C)[nH]n(-c2ccc(F)cc2)c1=O` (stereo not given) was run?
**A.** 17.8 µM (active)

**Q.** `Cc1noc(C)c1C(=O)N1CCC2(CCN(Cc3ccccc3)CC2)CC1` was tested. Which “activity, negative = inhibition” value did it give?
**A.** -2.84%

**Q.** For `Clc1ccc(Sc2ccc(/C=N/n3cnnc3)o2)cc1`, which AC50 is on record?
**A.** 2.82 µM (active)

**Q.** For `COc1ccc2nccc(SCC(=O)O)c2c1`, which activity, negative = inhibition is on record?
**A.** -14.8% [at 11.4 µM]

**Q.** `Cc1cccc(C)c1NC(=O)/C(C#N)=C/c1cccs1` was tested. Which AC50 did it give?
**A.** 4.47 µM (active)

**Q.** For `CCC(c1nnnn1CCOC)N1CCN(C(=O)c2ccco2)CC1` (stereo not given), which AC50 is on record?
**A.** 3.98 µM (active)

**Q.** With `CCn1c(=O)cc(SCC(=O)N2CCN(C(=O)c3ccco3)CC2)c2ccccc21` as the compound, how does the “activity, negative = inhibition” value read?
**A.** -35%

**Q.** `CCCCOC(=O)CSCC(=O)Nc1cc(C)on1` was tested. Which AC50 did it give?
**A.** 8.91 µM (active)

**Q.** For `CC(=O)Nc1cc(S(=O)(=O)Nc2ccccc2)c(C)cc1C`, which AC50 is on record?
**A.** 25.1 µM (active)

**Q.** How did the AC50 turn out when `Cc1sc(NC(=O)C2CCCCC2)c(C#N)c1-c1ccccc1` was run?
**A.** 2.82 µM (active)

**Q.** Which AC50 does the source give for `O=c1c(-c2nc3ccccc3s2)cccn1Cc1ccccc1` here?
**A.** 2 µM (active)

**Q.** How did the AC50 turn out when `COc1ccc(-c2noc(C3CCCN(C(=O)c4ccccc4OC)C3)n2)cc1OC` (stereo not given) was run?
**A.** 11.2 µM (active)

**Q.** `Clc1ccccc1-c1ccc2ncnc(NCc3cccnc3)c2c1` was tested. Which AC50 did it give?
**A.** 0.01 µM (active)

**Q.** Which “activity, negative = inhibition” value does the source give for `O=C(/C=C\c1ccc(O)c(O)c1)O[C@@H](Cc1ccc(O)c(O)c1)C(=O)O` here?
**A.** -39.4%

**Q.** For `O=c1c(-c2cccc(F)c2)nc2cncnc2n1Cc1ccccc1Cl`, which AC50 is on record?
**A.** 0.794 µM (active)

**Q.** For `Nc1nnc(SCCOc2cccc(Br)c2)s1`, which AC50 is on record?
**A.** 3.98 µM (active)

**Q.** `O=C1C=C(c2cccs2)CC(c2cccs2)C1n1cnc([N+](=O)[O-])c1` (stereo not given) was tested. Which AC50 did it give?
**A.** 10 µM (active)

**Q.** For `N=C(N)N1CCc2ccccc2C1`, which “activity, negative = inhibition” value is on record?
**A.** 20.8% [at 25.6 µM]

**Q.** How did the “activity, negative = inhibition” value turn out when `Cc1noc(C)c1C(=O)N1CCC2(CC1)CN(c1ccccc1)C2` was run?
**A.** -34.5%

**Q.** How did the AC50 turn out when `Nc1cc(Cl)ccc1Oc1ccccc1` was run?
**A.** 3.98 µM (active)

**Q.** Which AC50 does the source give for `CC(=O)c1cccc(NS(=O)(=O)c2ccc(N/C=C\C(=O)c3ccc(F)cc3)cc2)c1` here?
**A.** 5.62 µM (active)

**Q.** Which activity, negative = inhibition does the source give for `CO[C@@H]1COC(=O)CC=C[C@@H](C)[C@@H]2C=C[C@@H](O)[C@@H](COC(=O)C/C=C\[C@H]1C)O2` here?
**A.** -8% [at 11.4 µM]

**Q.** With `CCCC[C@@H]1C[C@H]1C(NC(=O)c1ccc(-c2ccccc2)cc1)c1ccc(-c2ccccc2)cc1` (stereo not given in full) as the compound, how does the “activity, negative = inhibition” value read?
**A.** 31.1%

**Q.** Which “activity, negative = inhibition” value does the source give for `COc1ncc2nc(-c3cc(F)cc(F)c3)c(=O)n(C3CC3)c2n1` here?
**A.** -20.5%

**Q.** `Cc1nn(C(C)C(=O)Nc2ccc(Cl)cn2)c(C)c1[N+](=O)[O-]` (stereo not given) was tested. Which AC50 did it give?
**A.** 3.16 µM (active)

**Q.** With `CC(C)(C)N1C(=O)[C@H]2[C@@H]3[C@H](O)[C@H](O)CC(=O)[C@H]3CC[C@H]2C1=O` as the compound, how does the activity, negative = inhibition read?
**A.** -4.03% [at 11.4 µM]

**Q.** Which “activity, negative = inhibition” value does the source give for `CC(O)CN(CCC(N)=O)CCC(N)=O` (stereo not given) here?
**A.** -1.48%

**Q.** `O=c1ccn(-c2cccc(C(F)(F)F)c2)nc1-c1ccn(-c2ccccc2F)n1` was tested. Which AC50 did it give?
**A.** 17.8 µM (active)

**Q.** How did the “activity, negative = inhibition” value turn out when `C[C@@]1(C(NC(=O)Cc2ccccc2)c2ccc(-c3ccccc3)cc2)C[C@H]1C1CCCCC1` (stereo not given in full) was run?
**A.** 2.32%

**Q.** How did the “activity, negative = inhibition” value turn out when `Cc1ccc(-c2csc(NC(=S)NC(=O)/C=C/c3ccco3)n2)cc1` was run?
**A.** -28.8%

**Q.** `CCN1C(=O)[C@H]2[C@@H]3[C@H](O)[C@H](O)CC(=O)[C@H]3CC[C@H]2C1=O` was tested. Which activity, negative = inhibition did it give?
**A.** -13.9% [at 11.4 µM] and -20% [at 11.4 µM]

**Q.** For `COCCn1c(=O)c(C)nc2cnc(Nc3cccc(OC)c3)nc21`, which “activity, negative = inhibition” value is on record?
**A.** -5.79%

**Q.** Which activity, negative = inhibition does the source give for `CN1C(C(=O)Nc2ccccn2)=C(O)c2sccc2S1(=O)=O` here?
**A.** -5.67% [at 25.6 µM]

**Q.** `O=C(O)/C=C\c1ccc(O)c(O)c1` was tested. Which “activity, negative = inhibition” value did it give?
**A.** 25.2% [at 25.6 µM]

**Q.** With `C#C[C@@]1(O)CC[C@@H]2[C@@H]3CCC4=CC(=O)CC[C@@H]4[C@H]3CC[C@]21C` as the compound, how does the AC50 read?
**A.** 5.01 µM (active)

**Q.** With `O=Nc1c(O)n(Cc2ccc(Cl)c(Cl)c2)c2ccccc12` as the compound, how does the AC50 read?
**A.** 0.891 µM (active)

**Q.** With `O=C(CCC(=O)c1cccs1)OCC(=O)N1CCN(C(=O)c2ccco2)CC1` as the compound, how does the “activity, negative = inhibition” value read?
**A.** -14.3%

**Q.** Which AC50 does the source give for `Cc1nn(C)c(C(=O)NNC(=S)Nc2ccc(Cl)cc2)c1[N+](=O)[O-]` here?
**A.** inactive

**Q.** Which “activity, negative = inhibition” value does the source give for `CC(=O)OCC(=O)[C@@]1(O)[C@H](C)C[C@@H]2[C@H]3CCC4=CC(=O)C=C[C@]4(C)[C@]3(F)[C@@H](O)C[C@@]21C` here?
**A.** -2.08% [at 25.6 µM]

**Q.** How did the “activity, negative = inhibition” value turn out when `CCCN1C(=O)C2(/C(=C(\O)c3ccc4c(c3)OCCO4)C(=O)C(=O)N2CCCOC)c2ccccc21` (stereo not given) was run?
**A.** -16.7%

**Q.** For `Cc1ccc2c(c1)NCC(C(=O)NC1CCCCC1)O2` (stereo not given), which AC50 is on record?
**A.** 3.55 µM (active)

**Q.** `CCN1C(=O)[C@@H]2[C@H]3C(=CC[C@@H]2C1=O)C1(OCCCO1)[C@H]1O[C@@H]1[C@H]3O` was tested. Which AC50 did it give?
**A.** 1.58 µM (active)

From PubChem BioAssay AID1851 (National Center for Advancing Translational Sciences (NCATS), 2009)
